Here are results for 15 compounds from PubChem BioAssay (NCATS).

The source made the active and inactive calls. Entries that show only a call come without a potency. The call rests on the fitted dose curve.
Potency means the concentration at half of the fitted maximal effect.

The test can be described thus: qHTS Assay for Identification of Small Molecule Antagonists for NFkB Signaling Pathway. (AID 624479).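 Further: pathway stimulated with TNF alpha.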 The conditions noted are these: NFkB pathway reporter cell assay, antagonist mode; series mostly up to 38.3 µM. (In qHTS, concentration-response curves come from the screen itself.)
Regarding `OCCC#Cc1nc(-c2ccc(F)cc2)c(-c2ccncc2)n1CCCc1ccccc1`, the Potency is 14.9 µM (active). Consider `Cc1cc([C@@H](C)Nc2ccccc2C(=O)O)c2nc(N3CCOCC3)cc(=O)n2c1`, for which the Potency result was “inactive”. In the case of `COc1cc2nccc(Oc3ccc(NC(=O)NC4CC4)c(Cl)c3)c2cc1C(N)=O` it was 18.8 µM (active). For `COc1cc(F)c(F)c(Nc2ccc(I)cc2F)c1NS(=O)(=O)C1(C[C@H](O)CO)CC1`, the Potency is 5.95 µM (active). In the case of `CC[C@H](Nc1ncnc2nc[nH]c12)c1nc2cccc(F)c2c(=O)n1-c1ccccc1` it was “inactive”; in that of `COc1ccc(COc2cc3oc(=O)c4cc(C(C)O)ccc4c3cc2OC)cc1` (stereo not given), “inactive”; in that of `CC(C)(C)OC(=O)CN(Cc1ccc(Cl)cc1)Cc1ccc([N+](=O)[O-])s1`, “inactive”. In the case of `CN(C)C(=O)c1ccc(S(=O)(=O)c2ccc(NC(=O)[C@@](C)(O)C(F)(F)F)c(Cl)c2)cc1` it was “inactive”; in that of `Cc1cc(C=c2sc3nc4ccccc4n3c2=O)c(C)n1-c1ccccc1`, “inactive”; in that of `CCOc1ccn(-c2ccc(F)cc2)c(=O)c1C(=O)Nc1ccc(Oc2ccnc(N)c2Cl)c(F)c1`, 16.8 µM (active).

`O=C(O)c1ccc(-c2c[nH]c3ccc(-c4ccccc4)cc23)cc1C1CCCC1`: the Potency is 14.9 µM (active). With `COc1cc(Nc2ncc3c(n2)-c2ccc(Cl)cc2C(c2c(F)cccc2OC)=NC3)ccc1C(=O)O`, the Potency result is “inactive”. In the case of `CN(C)c1ccc(Nc2nc(N)n(C(=O)c3c(F)cccc3F)n2)cc1` it was 14.9 µM (active); in that of `O=C(OCC#CCSc1nnc(-c2ccc3ccccc3c2)o1)c1cc2ccccc2s1`, “inactive”; in that of `COCCNCCCn1c(C(=O)CF)c(-c2ccc(C)cc2)c2c(N)ncnc21`, “inactive”.
